A selection: hits, their analogues and other compounds. The true share with any hit is near 3.3%.
USP1 inh: blocks the human USP1/UAF1 deubiquitinase complex; recombinant USP1/UAF1, Ub-Rhodamine cleavage fluorescence; Potency, µM (top dose mostly 57.1 µM), inactives show at the top dose activity change, negative = inhibition, usual class: inhibitors; 390,000 tested, 0.23% active; also: potency is read from the fitted curve at half-maximal effect; nearly all actives have a fitted effect of over 60% in size
Target sequence (O94782 whole entry, looked up): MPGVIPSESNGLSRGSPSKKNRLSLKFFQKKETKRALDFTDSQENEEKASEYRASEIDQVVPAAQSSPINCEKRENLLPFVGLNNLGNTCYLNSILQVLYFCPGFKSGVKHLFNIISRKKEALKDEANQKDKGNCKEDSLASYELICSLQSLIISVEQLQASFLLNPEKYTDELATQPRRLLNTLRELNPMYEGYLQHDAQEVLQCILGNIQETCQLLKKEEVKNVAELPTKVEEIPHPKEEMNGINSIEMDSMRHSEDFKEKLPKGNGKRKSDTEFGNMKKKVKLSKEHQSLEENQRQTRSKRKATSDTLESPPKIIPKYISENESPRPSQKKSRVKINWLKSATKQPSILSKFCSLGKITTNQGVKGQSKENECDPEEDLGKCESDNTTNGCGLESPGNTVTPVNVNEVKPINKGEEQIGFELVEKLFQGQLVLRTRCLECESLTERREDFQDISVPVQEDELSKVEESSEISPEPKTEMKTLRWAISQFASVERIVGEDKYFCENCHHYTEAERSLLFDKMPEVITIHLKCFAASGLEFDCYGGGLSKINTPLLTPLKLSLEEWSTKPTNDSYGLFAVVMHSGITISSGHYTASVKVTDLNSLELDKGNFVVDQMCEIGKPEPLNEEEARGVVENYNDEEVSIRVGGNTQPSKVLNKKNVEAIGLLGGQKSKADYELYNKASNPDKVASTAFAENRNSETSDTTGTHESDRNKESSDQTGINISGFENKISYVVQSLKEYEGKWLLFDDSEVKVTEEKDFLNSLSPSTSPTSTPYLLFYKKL
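USP1/UAF1 complex (1 nM) preincubated 15 min at room temperature with compound, then Ub-Rho substrate (150 nM final) added. Kinetic fluorescence at 480/540 nm over 6 reads at 60 s intervals; 50 mM HEPES pH 7.8, 0.5 mM EDTA, 0.1 mg/ml BSA, 1 mM TCEP, 0.01% Tween-20.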
PI5P4Ka inh: PI5P4K alpha (human) kinase inhibition; PI5P4Kalpha enzyme, ADP-Glo luminescence, 60 min; hits give low values; AID 652105; 330,000 tested, 1.2% active; max response, %; active = max response of -50% or lower; inconclusive = between -30% and -50%; inactive = -30% or higher; also: value at the top dose of about 77 µM
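Reactions run in 0.038 M HEPES pH 7.4, 0.28 mM EGTA, 0.1% CHAPS and 5% DMSO, with PI5P4Kalpha, substrate, compound and 5 microM ATP final, one hour at room temperature. Readout is ADP-Glo luminescence.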
PLK1 PBD block: inhibitors of human PLK1 polo-box domain binding | Potency, µM, inactives show max response, negative = inhibition, actives largely listed as inhibitors | Plk1 PBD binding of FITC phosphopeptide, fluorescence polarization | 360,000 tested, 2.8% active | AID 720504; also: potency is read from the fitted curve at half-maximal effect; series mostly up to about 57 µM; nearly all actives have a fitted effect of over 65% in size
WRN inhibitor: blocks human WRN helicase; Q14191; WRN helicase unwinding, fluorescent forked duplex, kinetic; Potency, µM (highest dose often 114 µM), inactives show at the highest dose activity change, negative = inhibition, actives largely listed as inhibitors; 360,000 tested, 0.46% active; AID 651768; also: potency is read from the fitted curve at half-maximal effect; nearly all actives have a fitted effect of over 55% in size
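WRN at 20 nM final was preincubated with compound for 15 min at room temperature; reaction started with 100 nM forked duplex oligonucleotide carrying fluorophore and quencher plus 2 mM ATP (final). Unwinding followed kinetically by red fluorescence (ex 525/em 598 nm).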
USP2a block: blocks human ubiquitin-specific protease USP2a; O75604; USP2 core, Ub-CHOP2 coupled fluorogenic reporter, 485/531; Potency, µM (titrated, usually from 38.3 µM), without a hit: at the top dose activity change, negative = inhibition, most hits filed as inhibitors; 330,000 tested, 0.01% active;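 also: potency is read from the fitted curve at half-maximal effect; plate controls were DMSO wells for no effect and full inhibition by NEM control for full effect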
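Cell-free coupled assay: 10nM USP2 core preincubated 30min RT with compound in Tris-HCl pH 8.0/CaCl2/CHAPS buffer, then 25nM Ub-CHOP2 and 25nM reporter substrate; fluorescence (Ex 485/Em 531) read after 60min RT, normalized to NEM inhibition, concentration-response curves fitted.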
Numbers without * were called inactive; ? = inconclusive; . = not tested or not shown; [ ] = remark or other dose. Unless noted, calls follow the shape of the dose curve; as a rule, active = well fitted curve in the direction sought with a large enough effect; inconclusive = small, poorly fitted or top-dose-only effect, or another doubt; inactive = no such curve, though single readings can be large; an effect the other way counts as inactive or inconclusive. Unless noted, % is scaled to controls: 0 for no effect and ±100 for the full control effect.

SMILES	USP1 inh	PI5P4Ka inh	PLK1 PBD block	WRN inhibitor	USP2a block
CCCSC1=C(C#N)C(c2cccs2)CC(=O)N1 (centres undefined)	-23%	?	24µM*	-16%	2%
COc1cc(Cl)c(C)cc1NC(=O)CSc1cc(=O)n(C)c2cc(Cl)ccc12	-24%	.	.	.	.
CC1=NN(c2nc(-c3ccc(C)cc3)cs2)C(=O)C1N=Nc1cccc(O)c1 (centres undefined)	-9%	-71*	4.7µM*	-33%	1%
CN(Cc1ccccc1)C(=O)Cn1c(=O)c2cccn2c2ccc(F)cc21	-14%	.	.	.	.
CCc1ccc(NC(=O)c2ccc3c(c2)N(Cc2ccc(C)cc2)CCS3)cc1	-23%	.	.	.	.
O=C(C1CCCO1)N1CCN(Cc2c(O)ccc3ccccc23)CC1 (centres undefined)	-7%	-5	12µM*	-8%[57.1 µM]	6%
CN1CCN(C(c2cccnc2)c2ccc3cccnc3c2O)CC1 (centres undefined)	-16%	-14	19µM*	-15%	0%
Cc1ccc2oc3c(c(=O)c2c1)C(c1ccc(F)cc1)N(Cc1ccc2c(c1)OCO2)C3=O (centres undefined)	2%	.	.	.	.
COc1cc([C@@H]2Oc3cc(C4Oc5cc(O)cc(O)c5C(=O)[C@H]4O)ccc3O[C@H]2CO)ccc1O (some centres undefined)	-25%	-52*	-2%	-11%	1%
COC(=O)c1ccc(OCC2c3cc(OC)c(OC)cc3CCN2C(=O)Cc2ccc(OC)cc2)cc1 (centres undefined)	-25%	.	.	.	.
O=C(COC(=O)c1ccccc1SCC(=O)NC1CCS(=O)(=O)C1)NC1CCS(=O)(=O)C1 (centres undefined)	-11%	4	-7%	8%	7%
COc1ccc(CN=Cc2[nH]c3ccc(Br)c(Cl)c3c2O)cc1	14µM*	.	?	-31%	1%
Cc1ccc(Nc2n[nH]c(=S)s2)cc1F	-7%	-76*	?	?	.
Cc1cccc(C)c1NC(=O)c1oc2c(c1C)-c1nn(Cc3ccccc3)cc1CC2	-22%	.	.	.	.
O=C(Nc1ccc(Cl)cc1)C1CCN(c2nc3ccccc3nc2C(F)(F)F)CC1	-22%	.	.	.	.
COC(=O)c1ccc(NC(=S)N2CCN(C(=O)c3ccco3)CC2)cc1	-6%	-8	19µM*	4%	1%
COc1ccc(NC(=O)c2c(NC(=O)C(F)(F)F)sc3c2CCCCC3)cc1	-28%	.	.	.	.
CC(=O)c1ccc(N2CCN(C(=O)c3cn(C)c(=O)c4c3c3ccccc3n4C)CC2)cc1	-30%	.	.	.	.
Cc1c(C(=O)OCC(=O)Nc2c(C)n(C)n(-c3ccccc3)c2=O)cccc1[N+](=O)[O-]	-7%	-1	21µM*	9%	1%
COc1ccc2[nH]c(C)c(CCN3C(=O)OC(C)(C)C3(C)O)c2c1 (centres undefined)	-23%	1	6%	-6%	4%
COc1ccc(S(=O)(=O)c2c(SC)nn(CC(=O)Nc3cccc(C)c3C)c2N)cc1	-23%	.	.	.	.
CCCc1cc(=O)[nH]c(SCC(=O)N(C)CC(=O)Nc2ccccc2CC)n1	-15%	-19	27µM*	4%	1%
CCCNC(=O)N(C)C[C@H]1Oc2ncc(C#CCc3ccccc3)cc2C(=O)N([C@H](C)CO)C[C@H]1C	-24%	-9	27µM*	5%	.
CCC(=O)N[C@@H]1CC(C(C)(C)NC(=O)CC)CC=C1C (some centres undefined)	-8%	-3	30µM*	7%	1%
N#Cc1ccccc1CSc1nc(O)cc(=O)[nH]1	-3%	-11	-2%	-2%	0%
SMILES	USP1 inh	PI5P4Ka inh	PLK1 PBD block	WRN inhibitor	USP2a block
COc1ccc(OC)c2c1C(=O)c1ccccc1C2=O	32µM*	0	11µM*	?	?
O=C1NN(c2cccc(Br)c2)C(=O)/C1=C/c1ccc(-c2cc([N+](=O)[O-])ccc2O)o1	-8%	-86*	19µM*	?	3%
CCCS(=O)(=O)N1CC(=O)N(c2cc(C)cc(C)c2)C(C)(C(=O)NC2CCCCCC2)C1 (centres undefined)	-16%	.	.	.	.
O=C1c2ccccc2S(=O)(=O)c2cc(C(=O)N3CCN(c4ncccn4)CC3)ccc21	?	-4	-11%	10%	.
CC1CCc2c(sc(NC(=O)Cc3ccccc3)c2C(=O)Nc2ccc(Cl)cc2)C1 (centres undefined)	-25%	.	.	.	.
Cc1nn(C(C)C(=O)Nc2sc3c(c2C#N)CCCC3)c(C)c1[N+](=O)[O-] (centres undefined)	-12%	.	-11%	-4%[57.1 µM]	0%
CC(C)(C)c1csc(NC(=O)Cn2c(=O)oc3ccccc32)n1	-19%	-6	27µM*	-6%	0%
Cc1nnc(N2C(=O)c3oc4ccccc4c(=O)c3C2c2ccc(F)cc2)s1 (centres undefined)	-3%	.	.	.	.
COc1ccc(NC(=O)CN(C)C(=O)c2cc3c(s2)CCC3)cc1	-16%	-69*	7.5µM*	40µM*	0%
CCOc1ccccc1N(C)C(=O)c1cc(S(=O)(=O)NCc2ccc(C)cc2)ccc1F	-26%	.	.	.	.
Cc1ccc(/C=C2\NC(=S)NC2=O)cc1[N+](=O)[O-]	-21%	2	-8%	-12%	0%
Cc1ccc(CNC(=O)c2ccc(CSCc3ccccc3C)o2)cc1	-18%	.	.	.	.
CCC(=O)OCCNc1cc(Sc2nc3ccccc3[nH]2)c2nonc2c1[N+](=O)[O-]	-5%	-56*	1.2µM*	?	2%
Cc1ccc(S(=O)(=O)Nc2ccc(C(N)=O)cc2)cc1[N+](=O)[O-]	-9%	?	15µM*	4%	-12%
COCCCNc1oc(-c2ccccc2F)nc1C#N	?	-2	24µM*	4%	-3%
c1csc(-c2nn3c(C4CCCCC4)nnc3s2)c1	-22%	?	0%	-1%	.
Cc1nc(NC(=O)CCc2ccccc2)sc1C	-35%	-17	15µM*	?	2%
CCN(CC)CCN(C(=O)c1ccco1)c1nc2c(C)c(C)ccc2s1	-21%	.	.	.	.
O=C(Cc1cc(=O)[nH][nH]1)N/N=C/c1c(F)cccc1Cl	-10%	-5	-2%	-6%	-2%
COc1ccc(OC)c(C(c2nnnn2CC2CCCO2)N2CCN(C)CC2)c1 (centres undefined)	3%	10	0%	-11%	2%
